# Measurements published in the supplement of paper PMC3334620.
# The full ranking holds about 33,000 sequences; the median of “E-score (-0.5 to 0.5)” is about -0.016, and the highest 2% start at about 0.32. This excerpt belongs to a sample that is enriched for the highest values.
# Biological target: T1, Stp1 (UniProt B3LFK1)
# T1 sequence: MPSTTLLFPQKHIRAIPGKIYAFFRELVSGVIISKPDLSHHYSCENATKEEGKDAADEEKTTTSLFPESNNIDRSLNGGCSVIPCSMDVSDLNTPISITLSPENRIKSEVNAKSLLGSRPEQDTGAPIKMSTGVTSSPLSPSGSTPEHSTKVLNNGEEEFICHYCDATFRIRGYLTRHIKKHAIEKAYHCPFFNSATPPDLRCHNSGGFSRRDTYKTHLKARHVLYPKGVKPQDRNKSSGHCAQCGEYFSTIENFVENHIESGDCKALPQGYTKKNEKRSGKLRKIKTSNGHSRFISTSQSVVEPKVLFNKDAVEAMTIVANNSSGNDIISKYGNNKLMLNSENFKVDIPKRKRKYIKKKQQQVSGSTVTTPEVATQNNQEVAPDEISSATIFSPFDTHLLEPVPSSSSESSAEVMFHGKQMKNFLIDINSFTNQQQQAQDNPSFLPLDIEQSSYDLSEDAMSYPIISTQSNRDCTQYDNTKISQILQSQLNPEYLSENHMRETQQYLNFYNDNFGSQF
# Assay: PBM E-score (8-mer binding enrichment) (E-score (-0.5 to 0.5)); higher = stronger / more preferred TF binding
# Details: protein concentration: 200 nM; construct: GST-full length
# Procedure, shortened: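 GST-tagged yeast TFs (full-length or DNA-binding domain) were made by PURExpress in vitro transcription/translation and applied at about 100-200 nM to universal all-10-mer Agilent arrays. The arrays were made double-stranded by primer extension, on fresh or once-stripped slides. Bound protein was detected with fluorescent anti-GST, and scans were normalised with masliner. Each ungapped eight-base word, pooled with its reverse complement, received an E-score (modified Wilcoxon-Mann-Whitney statistic) from the Universal PBM Analysis Suite.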
row,Sequence,PBM E-score
1,CCATGCCA,0.148
2,CGCCCTGC,0.346
3,GCGATCAA,-0.0307
4,GGGGCCCC,-0.2
5,AATAGAGG,-0.00072
6,AGGGCAAA,0.0608
7,GGCCTCAC,-0.00507
8,AGCGGGAT,0.0317
9,ACAGTGCG,-0.022
10,AAGCGCCT,0.272
11,AGCCGCGA,0.159
12,CCGGCGAA,0.088
13,CCCTCGTA,-0.0643
14,TCGCCGAA,0.105
15,GGCGCCAA,0.379
16,ACTGCGGC,0.381
17,CGGCACCC,0.338
18,CCTAAGCC,-0.355
19,AGCGCCGA,0.321
20,CACGCCTC,0.205
21,GGCACGCA,0.288
22,AGGCAGAG,-0.00743
23,CGAAAGGA,-0.102
24,AGTGCCTA,0.21
25,GGGGCAAA,0.0199

row,Sequence,PBM E-score
1,GCCGGCTA,0.0397
2,GCAACAGC,0.0755
3,CGCGCTAA,0.227
4,ATAAGGCC,0.0529
5,ATTGCCGC,0.418
6,CACGGGCA,0.231
7,CCGCCTTA,0.201
8,GAGGCAGC,0.0343
9,GAAGGCAC,0.368
10,CACCATAC,-0.0768
11,AGGCCTTC,-0.188
12,GGCAAAAC,0.254
13,AACACTCT,0.00778
14,CGACGGCC,0.0289
15,GCCGGCAA,0.106
16,CGGCTTAG,0.0549
17,AATATGCG,0.114
18,AGATTTCC,-0.00021
19,CCCTGGTC,-0.41
20,CTGCGCTC,-0.214
21,AGTTGGGG,-0.209
22,GGAGTACA,-0.00077
23,AAGCCGCC,0.177
24,CGGCAATA,0.352
25,GGCTTGGA,-0.128

row,Sequence,PBM E-score
1,TAGGGGAA,-0.171
2,AAGCACCC,-0.224
3,AGTGAATG,0.0894
4,CCACGGAG,0.159
5,CGGCGTAC,0.36
6,TGCGGCAA,0.412
7,ACCGTGCT,-0.133
8,CAGGGCGG,-0.116
9,ACTAACAT,0.0936
10,AGGTGGCA,0.218
11,GCGCGAGA,0.107
12,GAGGCGCC,0.414
13,CCTCTCCC,-0.253
14,AGTTTGTC,-0.0407
15,AGCGTGCC,0.126
16,GTAACTAA,0.0925
17,CCTTTCCG,0.0145
18,GCGGTCCC,-0.16
19,CGGCGACC,0.203
20,ACCAGAGC,-0.0074
21,ATGCCACG,0.275
22,AAAGGGAC,-0.055
23,ACCTGTAA,0.00569
24,CCAGCGCC,0.235
25,AACGGCAC,0.472

row,Sequence,PBM E-score
1,AATAGTAA,0.0925
2,CAGCGCGG,0.211
3,GGTGGTGA,-0.125
4,GGGCATCA,0.104
5,CCGTACGA,0.298
6,CCTTGCGC,0.138
7,ATGTGCCC,0.0678
8,CGCCGTCA,0.216
9,GCGGCAAC,0.384
10,GGGGCGCA,0.126
11,TCGTGCCA,0.177
12,AAGACGAA,0.0123
13,AAAACGCC,0.386
14,CCTCGGAA,-0.0641
15,AGTCGATG,-0.194
16,CCGCACCA,0.237
17,GCTCGAAC,-0.0559
18,CCGAGCCG,0.334
19,ATATATAG,0.318
20,CTTGATAC,0.113
21,TAGCACCA,-0.0587
22,GTGCCTTA,0.367
23,CCAACATC,-0.127
24,GAAATGCA,-0.0558
25,GCTCGCCC,-0.205

row,Sequence,PBM E-score
1,CCGTATGC,0.331
2,CCCCTTAA,-0.172
3,AATTTGGG,-0.0818
4,CAAGGCGA,0.194
5,AGTGCCAC,0.242
6,GAAGGCGC,0.333
7,GTTCTCAA,0.2
8,CTAGCGCC,0.16
9,ACGCGCTC,0.105
10,CCGAGGCC,-0.22
11,GTCACAAA,-0.0375
12,AGGGGGCG,-0.0306
13,CGGCGTCC,0.376
14,CCTGCTCC,0.0227
15,AGGGCGGC,0.14
16,ACGCGGTA,0.0505
17,GCGATGCA,-0.156
18,CGGCGATC,0.373
19,AAGCGGCT,0.354
20,AGGCATCC,-0.0829
21,AGCGCGCC,0.196
22,CCGTCATA,0.0738
23,AACGAGAC,-0.0773
24,ACAAGGCA,0.315
25,ATTCGCCG,0.328

row,Sequence,PBM E-score
1,CGCGGCAA,0.424
2,AAATGCCC,-0.108
3,TAATAGCA,-0.0461
4,ACCCTGAG,-0.216
5,ATGCACTC,-0.0521
6,AAGAGCCG,0.336
7,CACTGCCG,0.336
8,AACACCCG,0.151
9,GGCATCGA,0.327
10,CCTGCCGC,0.226
11,CAAAGGGG,-0.262
12,ATGGCTCG,-0.0567
13,GGTTTATA,0.0512
14,CCCGGCGC,0.121
15,CAAACGGA,0.236
16,GGGCGTTA,0.206
17,CCACGGCG,0.478
18,AGGTGAAG,-0.132
19,ATGGCATA,0.226
20,AACGCCGG,0.0903
21,AGGGTCAT,-0.233
22,GAGGCGGC,0.374
23,AGCGCCGG,0.174
24,AAAAGCCG,0.326
25,AGACGGGG,-0.154

row,Sequence,PBM E-score
1,AACGCGGA,0.0987
2,GAACGCCA,0.0737
3,AGGCCGCC,-0.0139
4,CGTTTATA,0.331
5,CTCGGGGC,-0.163
6,GTCGTCAC,-0.0794
7,ACGCGCTG,0.119
8,TAACCACA,-0.022
9,GGAACTTA,-0.0446
10,ATTGCCGA,0.177
11,CGGCACAA,0.405
12,AACGCCGC,0.47
13,AACGGCTT,0.366
14,GGCATTAA,0.319
15,AGTATAGG,-0.0433
16,GGACGGCC,0.16
17,AGACCCTC,-0.313
18,CCGTACGG,0.341
19,AGTGCCAA,-0.0972
20,GGGCGCAC,-0.0463
21,CCGTTCTA,0.237
22,AACTGTCA,-0.0285
